Bim-Mcl-1: human Bim-Mcl-1 interaction inhibition | Q07820 | Bead-based flow cytometry, Bim peptide-Mcl-1 binding | inhibition, % at 10 µM | hit rate 0.1% among 190,000; in the data active = inhibition above about 40%;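 note: 0% = no compound tracer wells and 100% = peptide blocker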
Mcl1 Noxa PPI: Mcl-1/Noxa interaction inhibition | inhibition, % at 21.7 µM | hit rate 1.5% among 220,000 | TR-FRET Mcl-1/Noxa peptide binding, 2 h | Q07820;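 active = compounds that cut the protein-peptide binding signal by more than 50% relative to plate controls in a single-dose test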;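 note: His-tagged Mcl-1 with rhodamine Noxa BH3 peptide and terbium anti-His antibody; 0% = Mcl-1 plus Noxa peptide wells and 100% = peptide-only wells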
14-3-3 Bad inh: disrupts binding of bovine 14-3-3 zeta to phospho-Bad peptide; hit rate 0.71% among 220,000; TR-FRET 14-3-3zeta/Dy647-pBad peptide displacement, 1 h; P63103; inhibition, % at 21.7 µM;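 active = inhibition above about 70%, limit read from the data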;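 note: 0% = full 14-3-3 plus peptide FRET controls and 100% = background without 14-3-3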
p47phox inh: blocks human p47phox regulatory protein of NADPH oxidases | p47phox/p22phox peptide binding, fluorescence polarization, 2 h | inhibition, % at 24.7 µM | hit rate 0.53% among 220,000 | P14598;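 note: 0% = p47phox with labelled peptide and 100% = labelled peptide alone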
Target sequence (P14598 whole entry, looked up): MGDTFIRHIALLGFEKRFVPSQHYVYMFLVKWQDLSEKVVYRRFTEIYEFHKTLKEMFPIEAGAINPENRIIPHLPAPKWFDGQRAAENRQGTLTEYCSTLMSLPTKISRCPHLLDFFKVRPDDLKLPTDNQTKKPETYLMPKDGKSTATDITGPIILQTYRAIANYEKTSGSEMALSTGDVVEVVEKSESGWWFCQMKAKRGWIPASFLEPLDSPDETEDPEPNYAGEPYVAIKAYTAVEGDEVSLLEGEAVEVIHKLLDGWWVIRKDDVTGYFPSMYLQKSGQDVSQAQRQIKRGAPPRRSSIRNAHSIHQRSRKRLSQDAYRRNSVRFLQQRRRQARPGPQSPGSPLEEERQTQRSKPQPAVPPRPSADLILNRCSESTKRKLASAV
eIF4E 4G PPI: eIF4E/eIF4G interaction inhibition in translation initiation; hit rate 0.37% among 220,000; P63073+Q04637; TR-FRET eIF4E-eIF4GI(517-606) binding, 2 h; AID 782; inhibition, % at 21.7 µM;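 note: 0% = full FRET control wells and 100% = background wells lacking eIF4GI fragment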
Mcl1-Bid inh: disrupts binding of human Mcl-1 to Bid peptide. hit rate 0.97% among 220,000. inhibition, % at 21.7 µM. AID 1021. Q07820. TR-FRET Mcl-1/Bid-Dy647 peptide binding, 1536-well;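 active = compounds that cut the binding signal by more than half at the single screening dose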;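 note: His-tagged Mcl-1 with europium anti-His antibody binding Bid BH3 peptide; 0% = Mcl-1 plus peptide wells and 100% = peptide-only wells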
Starred values were filed as active, the others as inactive; x = no result shown. In the library only some 3.3% were active in any assay of this set; here they are far more common.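 Rule for the calls, unless noted: active = inhibition above about 30% (limit read from the data); inactive = the rest.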

SMILES	Bim-Mcl-1	Mcl1 Noxa PPI	14-3-3 Bad inh	p47phox inh	eIF4E 4G PPI	Mcl1-Bid inh
O=C(CCS(=O)(=O)c1cccc2nsnc12)NCc1ccccc1Cl	-3	3	9	-10	33*	-2
S=c1[nH]c(-c2ccccc2)cn1/N=C/c1ccccc1Br	-6	28	-2	3	-1	-34
COc1cc(/C=C2\SC(=O)NC2=O)ccc1Oc1ccc([N+](=O)[O-])cc1[N+](=O)[O-]	-2	87*	20	-3	1	-105
COc1cccc(C(=O)Nc2cc(Cl)c(O)c(Cl)c2)c1	x	98*	-3	-7	2	-56
C/C(=N\N=C(N)N)c1ccc(C)c(C)c1	x	1	-18	-5	-5	-25
CC(=O)N1CCc2[nH]c3ccccc3c2C1	-5	7	-19	-12	4	-77
O=Cc1cn(CC(=O)N2CCc3ccccc32)c2ccccc12	0	13	-9	-8	1	-18
O=C(O)c1cccc2cccnc12	-5	1	-1	-10	4	0
CC(C)(C)c1nc(NCCN2CCOCC2)c2nnn(Cc3ccccc3Cl)c2n1	41*	-1	9	-4	-8	-1
O=C(C1=C[C@@H](c2csc3ccccc23)C[C@@H](OCc2ccc(CO)cc2)O1)N1CCN(Cc2ccc3c(c2)OCO3)CC1	0	-12	-1	-18	-1	97*
Cc1ccc(CNC(=O)c2ccc3c(=O)n(CC4CCCO4)c(=S)[nH]c3c2)cc1 (centres undefined)	-1	0	-13	2	6	-80
CCOC(=O)c1c(NC(=O)CN(C)C)sc(C(=O)N(CC)CC)c1C	-6	0	32	-17	8	70*
CC1CCCCN1C(=S)NC(=O)c1cccs1 (centres undefined)	x	2	1	-18	92*	-97
C=CCc1ccccc1OCC(=O)N/N=C/c1ccc(OC(C)=O)cc1OC(C)=O	-25	4	4	-3	19	-58
O=S(=O)(Nc1ccc(Cl)cc1)c1ccc(N2CCOCC2)c(NC(=S)NC2CC2)c1	0	4	-13	1	1	-39
COc1ccc(C(=O)N(Cc2ccccc2)Cc2cc3cc4c(cc3[nH]c2=O)OCCO4)cc1	0	4	3	-4	-5	95*
Cc1cc(C)c(S(=O)(=O)c2ccc(Cl)cc2C)c(Cl)n1	-1	6	-7	-7	1	-10
CCN1C(=O)c2cccc3c(S(=O)(=O)Nc4ccccc4OC)ccc1c23	-5	21	-8	-1	8	75*
COc1ccc(CCNC(=O)CCc2ccc(S(=O)(=O)NCC(C)C)cc2)cc1OC	1	5	-4	0	0	-45
CNC(=O)c1[nH]cnc1C(=O)Nc1ccc(OC)cc1	x	-2	2	3	2	-13
O=C(c1cncs1)N1CCCC(CNS(=O)(=O)c2cccs2)C1 (centres undefined)	-1	7	-8	9	0	-15
C/C(=N\NC(=O)COc1ccc(C(C)(C)C)cc1)c1ccc2c(c1)OCCO2	65*	5	4	-5	3	-4
CC(C)c1ccc(Nc2c([N+](=O)[O-])c(=O)n(C)c3ccccc23)cc1	x	-5	8	-9	-3	-11
O=C(Nc1ccc(Cl)c(S(=O)(=O)N2CCOCC2)c1)c1ccccc1-c1ccc(C(F)(F)F)cc1	-1	3	-16	-7	-1	-1
COc1ccc(C(CC(=O)O)NC(C)=O)cc1OC (centres undefined)	-9	7	-1	-3	5	-27
CN(C)c1ccc(/C=N/NC(=O)c2nnn(-c3nonc3N)c2COc2ccc(F)cc2)cc1	x	59*	8	-8	23	-40
OC(COC(c1ccccc1)c1ccccc1)CN1CCOCC1 (centres undefined)	-4	2	-6	1	-2	-15
COc1ccc(C(CNC(=O)c2cc3ccccc3o2)N2CCCCC2)cc1 (centres undefined)	-2	12	-20	-9	2	-34
O=C(CSc1nnc2c3ccccc3c3ccccc3c2n1)Nc1ccccc1F	7	61*	6	-105	-2	4
Cc1ccc(CNC(=O)CCS(=O)(=O)c2cccc3nonc23)cc1	-1	4	-5	-11	0	93*

Screens (PubChem BioAssay)
